Measurements: PubChem BioAssay AID1851 (National Center for Advancing Translational Sciences (NCATS), 2009)
Out of some 16,000 compounds screened, about 2,600 (16%) were called active. Roughly 20% stayed inconclusive and do not appear here. Calls follow the shape of the dose curve; as a rule, active = well fitted curve in the direction sought with a large enough effect; inconclusive = small, poorly fitted or top-dose-only effect, or effect the other way; inactive = no such curve, though single readings can be large or run the other way. Only a sample is shown.

Biological target: Cytochrome P450 2D6 (Homo sapiens) (UniProt P10635)
Sequence (P10635 whole entry, looked up): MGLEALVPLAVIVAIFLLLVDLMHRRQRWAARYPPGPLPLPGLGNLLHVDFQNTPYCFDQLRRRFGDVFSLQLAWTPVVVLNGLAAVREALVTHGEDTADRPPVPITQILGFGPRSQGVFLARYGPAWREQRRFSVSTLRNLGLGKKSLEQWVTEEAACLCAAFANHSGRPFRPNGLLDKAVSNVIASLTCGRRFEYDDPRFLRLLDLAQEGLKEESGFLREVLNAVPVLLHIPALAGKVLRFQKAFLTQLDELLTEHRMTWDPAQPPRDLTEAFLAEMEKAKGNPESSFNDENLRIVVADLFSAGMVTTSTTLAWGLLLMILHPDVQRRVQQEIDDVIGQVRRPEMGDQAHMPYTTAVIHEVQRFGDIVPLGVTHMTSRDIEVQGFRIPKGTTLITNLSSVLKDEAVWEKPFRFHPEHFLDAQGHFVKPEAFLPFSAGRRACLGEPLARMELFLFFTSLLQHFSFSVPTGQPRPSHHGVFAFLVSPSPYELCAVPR
Test: Cytochrome panel assay with activity outcomes
Details: recombinant CYP, pro-luciferin dealkylation, luminescence, p450-cyp2d6; series mostly up to 57.1 µM; activity, negative = inhibition: at the top concentration
% is scaled to controls: 0 for no effect and ±100 for the full control effect.

| SMILES | activity, negative = inhibition | AC50 |
| --- | --- | --- |
| Cn1cccc1C(=O)C(=O)Nc1cccc(Cl)c1Cl | -11.4% (inactive) |  |
| COc1ccc(N2C(=O)CC(S/C(N)=N/N=C(\C)c3cccs3)C2=O)cc1 (stereo not drawn) | -13.2% (inactive) |  |
| CC[N+](CC)(CC)CC | -0.0432% (inactive) |  |
| NC(N)=N/N=C(\c1ccc(Cl)cc1)C1CC1 | 1.81% [at 11.4 µM] (inactive) |  |
| Nc1nc(N)nc(CCCc2nc(N)nc(N)n2)n1 | 19.1% [at 11.4 µM] (inactive) |  |
| O=C(O)CSc1nc2ccccc2[nH]1 | 9.25% [at 11.4 µM] (inactive) |  |
| ClC(Cl)(Cl)C(N1CCN(c2ccccc2)CC1)N1CCN(c2ccccc2)CC1 | 4.26% [at 11.4 µM] (inactive) |  |
| CCn1c(C)[n+](CCCS(=O)(=O)[O-])c2cc(Cl)c(Cl)cc21 | 2.13% (inactive) |  |
| CCCCCn1c(SCc2ccncc2)nc2cc(C(=O)NCc3ccco3)ccc2c1=O |  | 0.794 µM (active) |
| Cc1ccc(-c2csc(C(C#N)=C3CCCC3)n2)cc1 | -8.56% (inactive) |  |
| O=C(c1cnccn1)N1CCC[C@@]2(CCN(c3ccccn3)C2)C1 | -16.8% (inactive) |  |
| CC(C)=CCC/C(C)=C/CC/C(C)=C/CSc1ccccc1C(=O)O | 6.75% (inactive) |  |
| Cn1c(=O)c(-c2cc(F)cc(F)c2)nc2cnc(N3CCOCC3)nc21 | -1.51% (inactive) |  |
| C/C(=N\NC(=S)Nc1cccc(C)c1)c1ccccc1 | -25.1% (inactive) |  |
| NC[C@@H](O)CSCc1ccc(Cl)cc1 |  | 3.16 µM (active) |
| COc1cccc(C2C3(C#N)C(N)=NC(OC)(OC)C23C#N)c1 (stereo not drawn) | -23.1% (inactive) |  |
| CCn1c(SCC(=O)Nc2ccccc2C(=O)OC)nnc1-c1ccc(N)cc1 | -6.9% (inactive) |  |
| O=C(NNS(=O)(=O)c1cc(Cl)cc(Cl)c1)c1sccc1-n1cccc1 | -28.4% (inactive) |  |
| O=S(=O)(/N=C(/Nc1ccc(F)cc1F)c1ccc(Cl)cc1)c1ccccc1 |  | inactive |
| Clc1ccc(CSC2=NCCN2)cc1Cl |  | 3.16 µM (active) |
| CCC(=O)c1ccc2c(c1)N(CCCN(C)C)c1ccccc1S2 |  | 2 µM (active) |
| CCc1sc(-c2c(C#N)c(N)nc3c2CCCCCC3)cc1[N+](=O)[O-] | -11.8% (inactive) |  |
| N[C@H](C(=O)O)c1ccc(C(=O)O)c(O)c1 | 6.68% (inactive) |  |
| Nc1cc(N)nc(SCC(=O)NNC(=O)c2ccc(Cl)cc2)n1 | 5.53% (inactive) |  |
| CN1CCN(c2ncncc2-c2ccc(N(C)C)cc2)CC1 |  | 10 µM (active) |

| SMILES | activity, negative = inhibition | AC50 |
| --- | --- | --- |
| N#C/C(=C\c1ccc(O)c(O)c1)C(=O)NCc1ccccc1 | -5.88% (inactive) |  |
| Cc1cc(NC(=O)COC(=O)c2ccc(S(=O)(=O)N3CCCc4ccccc43)cc2)no1 | -20.2% (inactive) |  |
| CO[C@H]1C[C@@H]2C[C@H](O)C[C@@H](CC(=O)O[C@@H](/C=C\CC(C)C)C[C@@H]3CC[C@H](C)[C@@H](C1)O3)O2 | -2.62% [at 11.4 µM] (inactive) |  |
| COc1ccccc1OCc1ccc(C(=O)N(C)C)o1 | -26.7% (inactive) |  |
| CN(C)Cc1ccc(C(C)(C)C)cc1-c1cc(C(C)(C)C)ccc1CN(C)C | -2% [at 11.4 µM] (inactive) |  |
| COc1ccc(C(=O)N2CC3(CC(c4cccc([N+](=O)[O-])c4)=NO3)C[C@H]2C(=O)NCC(N)=O)cc1 (stereo partly drawn) | -16.3% (inactive) |  |
| O=C(O)C[C@H](S)C(=O)O | -2.12% [at 11.4 µM] (inactive) |  |
| Cc1ccccc1C(=O)c1c[nH]c(C(=O)NCC2CCCO2)c1 (stereo not drawn) | 28.3% (inactive) |  |
| c1cncc(-c2nc(NCCN3CCOCC3)c3ccccc3n2)c1 |  | 10 µM (active) |
| [Cu].[O-]/N=C1/C(=[OH+])Nc2ccccc21.[O-]Nc1c(O)[nH]c2ccccc12 | -7.87% [at 11.4 µM] (inactive) |  |
| CC1(C)Cc2ccccc2C(NNC(=O)c2ccncc2)=N1 |  | 7.94 µM (active) |
| Cc1cc(NC(=O)CSc2nc3ccsc3c(=O)n2CCCCC(=O)O)no1 | -30.2% (inactive) |  |
| Cc1ccc(C(C2C(=O)CC(C)(C)CC2=O)C2C(=O)CC(C)(C)CC2=O)s1 | 2.33% (inactive) |  |
| CC(=O)c1c(O)c(C)c(-c2ccccc2)n(-c2ccccc2)c1=O | 14.1% (inactive) |  |
| COCCNC(=O)c1onc(CSc2ccc(Cl)cc2)c1C(=O)O | -14% (inactive) |  |
| N#C/C(=C\c1ccc(Oc2ccc(C(F)(F)F)cc2[N+](=O)[O-])cc1)c1nc2ccccc2[nH]1 | -81.3% (inactive) |  |
| Cc1ccc(C2C3=C(CCCC3=O)Nc3nc(SCC(=O)NCc4ccco4)[nH]c(=O)c32)cc1 (stereo not drawn) | -12.2% (inactive) |  |
| CCn1c(SCC(=O)NC(=O)NCc2ccco2)nnc1-c1cccs1 | -27.5% (inactive) |  |
| COc1cc2c(cc1OC)CN(CC(=O)Nc1ccc3c(c1)OCO3)CC2 |  | 8.91 µM (active) |
| CCNC(=O)CC1C(=O)N(c2ccc(F)cc2)C(=O)N1CCc1ccc(OC)cc1 (stereo not drawn) | -1.57% (inactive) |  |
| O=C(Nc1ccccc1N1CCN(C(=O)c2ccccc2)CC1)c1cc(Br)ccc1Cl | -14.4% (inactive) |  |
| COc1ncc2nc(-c3cc(F)cc(F)c3)c(=O)n(C[C@H]3CCCO3)c2n1 | -6.6% (inactive) |  |
| CC(C)NC(=O)c1ccc2c(=O)n(Cc3ccco3)c(=S)[nH]c2c1 | -2.05% (inactive) |  |
| CC1CCN(CC(=O)Nc2cccc([N+](=O)[O-])c2)CC1 |  | 5.62 µM (active) |
| O=C1CCCN1CC(CN1CCOCC1)Sc1nnnn1-c1ccccc1 (stereo not drawn) | -23.8% (inactive) |  |

| SMILES | activity, negative = inhibition | AC50 |
| --- | --- | --- |
| COC(=O)C1=C(N)Oc2cc(C)n(CC3CCCO3)c(=O)c2C1c1ccccc1OC (stereo not drawn) | 0.229% (inactive) |  |
| CN1CCN(CCCNC(=O)C2CCN(c3nnc(-n4cccc4)s3)CC2)CC1 | -2.02% (inactive) |  |
| Cn1c(=O)n(C)c2cc(S(=O)(=O)O)ccc21 | 5.64% (inactive) |  |
| COC(=O)[C@H]1C[C@@H]1[C@H](NC(=O)Oc1ccc(F)cc1)c1ccccc1 | -5.03% (inactive) |  |
| COc1ccc(OC)c(C2CC(=O)C3=C(C2)NC(=O)CC3c2ccc(O)c(OC)c2)c1 (stereo not drawn) | -26.8% (inactive) |  |
| O=S(=O)(Nc1ccc(Cc2ccncc2)cc1)c1ccc(Br)cc1 |  | 0.631 µM (active) |
| COc1ccccc1N1CCN(CCCCNC(=O)c2ccc(-c3ccc(C(C)=O)cc3)cc2)CC1 | -10.8% (inactive) |  |
| Nc1nc(=S)[nH]c2c1C1(CCCC1)Cc1ccccc1-2 | 0.13% (inactive) |  |
| COc1ccc(-c2nc3cnc(N4CCOCC4)nc3n(CCc3ccccc3)c2=O)cc1 | -0.0486% (inactive) |  |
| COc1ccccc1CNc1ncncc1-c1ccccc1C(F)(F)F |  | 2 µM (active) |
| CC1(C)N=C(N)N=C(N)N1CCCCc1ccccc1 |  | 3.16 µM (active) |
| COc1cc(CNCCN2CCOCC2)ccc1OCc1ccccc1Cl |  | 11.2 µM (active) |
| COCCn1c(=O)c(-c2cccc(C#N)c2)nc2cnc(N3CCN(C)CC3)nc21 | 4.11% (inactive) |  |
| CCOC(=O)c1sc(NC(=O)CSc2nc(C)cc(C)n2)c(C#N)c1C | -15.9% (inactive) |  |
| Cc1cccc(NC(=O)Cn2cccc2)c1 | -5.49% (inactive) |  |
| CCCCn1cnc2c(cnn2-c2ccc(F)cc2)c1=O | -12.2% (inactive) |  |
| CC(=O)OCc1nc2ccccc2s1 | 14% (inactive) |  |
| COc1ccc(C(=O)N2CCC[C@@]3(CCN(Cc4ccc(C#N)cc4)C3)C2)cc1 | -17.5% (inactive) |  |
| CC(C)(C)[Si](C)(C)c1c2c(nc3ccc(OCc4ccccc4)cc13)-c1cccc(=O)n1C2 | -2.79% (inactive) |  |
| CCCc1c(OCCCOc2ccc(OCC(=O)O)cc2)ccc(CC=O)c1O | 10.9% (inactive) |  |
| O=C(NC1CCCC1)c1cnn2c(C(F)(F)F)cc(-c3ccco3)nc12 | -5.58% (inactive) |  |
| COC(=O)c1scc(C)c1NC(=O)Cc1ccccc1 | -2.62% (inactive) |  |
| O=C(CN1C(=O)c2cccc3cccc(c23)C1=O)N1CCCCCC1 | -21.8% (inactive) |  |
| COc1ccccc1-c1nnc(NC(C)=O)s1 | -3.89% (inactive) |  |
| CCOc1ccc(N2C(=O)/C(=C/c3cccs3)N(CC(=O)OC)C2=S)cc1 | -8.94% (inactive) |  |

| SMILES | activity, negative = inhibition | AC50 |
| --- | --- | --- |
| Cc1cc(Cl)ccc1OCC(=O)Nc1nc(N)nc(N)n1 | 14% [at 11.4 µM] (inactive) |  |
| CN(C)c1nc(N)c(C(=O)N=C(N)N)nc1Cl | -8.15% (inactive) |  |
| c1cncc(-c2cccnc2)c1 | -3.3% (inactive) |  |
| CN(Cc1ccco1)c1ncnc2ccc(-c3ccccc3C(F)(F)F)cc12 |  | 10 µM (active) |
| Cc1sc2ncnc(OCC(=O)NC(C)C)c2c1C | -7.35% (inactive) |  |
| Clc1ccc2c(N3CCC(CCC4CCN(c5ncnc6cc(Cl)ccc56)CC4)CC3)ncnc2c1 |  | 0.794 µM (active) |
| CCOc1cc(NC(=O)c2ccccc2[N+](=O)[O-])c(OCC)cc1NC(=O)CC(C)C | 16.4% (inactive) |  |
| CCc1ccc(NC(=O)C2CCN(S(=O)(=O)c3c(C)[nH]c(=O)[nH]c3=O)CC2)cc1 | 0.298% (inactive) |  |
| C[C@](N)(C(=O)O)c1ccc(-c2nn[nH]n2)cc1 | -0.522% (inactive) |  |
| CCCn1nc2cc(C(=O)NCc3ccc4c(c3)OCO4)ccc2c1OCC | -40.6% (inactive) |  |
| O=C(Nc1cccn(Cc2c(Cl)cccc2Cl)c1=O)c1ccc(Cl)cc1Cl | 12% (inactive) |  |
| O=C(CSc1nc2ccccc2s1)N1c2ccccc2Sc2ccccc21 | 3.68% (inactive) |  |
| Cc1cc(NC(=O)CSc2ccc3nnc(-c4ccc(F)cc4)n3n2)no1 | -8.11% (inactive) |  |
| CC(C)(C)OC(=O)COc1cc(OCC(=O)OC(C)(C)C)c2c(=O)cc(-c3ccccc3)oc2c1 | 4.28% (inactive) |  |
| COc1ccc(C(=O)N2CCC[C@@]3(CCN(C(=O)Nc4ccccc4)C3)C2)cc1 | 8.36% (inactive) |  |
| O=C(Nc1ccc(-n2nncc2-c2ccco2)cc1)c1ccc(F)cc1 |  | 1.12 µM (active) |
| C=C(C)C(=O)N1CC2(CC(c3cccc(NC(=O)c4ccccc4)c3)=NO2)C[C@@H]1C(N)=O (stereo partly drawn) | -3.06% (inactive) |  |
| CS(=O)(=O)N1CCC[C@@]2(CCN(C(c3ccccc3)c3ccccc3)C2)C1 |  | 3.98 µM (active) |
| COC(=O)c1c(-c2ccccc2)csc1NC(=O)CSc1ncnc2sc(C)c(C)c12 | 16.2% (inactive) |  |
| Cc1ccc(C(=O)NC2CCCCCC2)cc1N1CCCC1=O | -11.6% (inactive) |  |
| CCCNC(=O)OC[C@@H]1O[C@H](CCO/N=C(\C)CCN2CCc3nc(-c4ccccc4)c(-c4ccccc4)cc3C2)C=C[C@@H]1Oc1ccc(OC)cc1 | -6.26% [at 11.4 µM] (inactive) |  |
| COc1ccc(C2=NC(C(F)(F)F)(C(F)(F)F)c3c(n(C)c(=O)n(C)c3=O)N2)cc1 | 2.5% (inactive) |  |
| C=CCNC(=O)c1onc(CSc2ccc(F)cc2)c1C(=O)O | -10.6% (inactive) |  |
